Laboratory results from PMC4336329 (PLoS ONE, 2015).
In all, about 310,000 compounds went through this assay and about 14,000 (4.5%) showed an effect of 50% or more. Effects have a minus sign here. The sample as a whole holds a higher share of strong results than the screen did.

Each compound was assayed against human ether-à-go-go-related gene (hERG) potassium channel (human, UniProt Q12809) (assay: primary screen, population patch clamp on CHO cells stably expressing hERG; higher = less effect of the substance).
Sequence of human ether-à-go-go-related gene (hERG) potassium channel (Q12809 whole entry, looked up): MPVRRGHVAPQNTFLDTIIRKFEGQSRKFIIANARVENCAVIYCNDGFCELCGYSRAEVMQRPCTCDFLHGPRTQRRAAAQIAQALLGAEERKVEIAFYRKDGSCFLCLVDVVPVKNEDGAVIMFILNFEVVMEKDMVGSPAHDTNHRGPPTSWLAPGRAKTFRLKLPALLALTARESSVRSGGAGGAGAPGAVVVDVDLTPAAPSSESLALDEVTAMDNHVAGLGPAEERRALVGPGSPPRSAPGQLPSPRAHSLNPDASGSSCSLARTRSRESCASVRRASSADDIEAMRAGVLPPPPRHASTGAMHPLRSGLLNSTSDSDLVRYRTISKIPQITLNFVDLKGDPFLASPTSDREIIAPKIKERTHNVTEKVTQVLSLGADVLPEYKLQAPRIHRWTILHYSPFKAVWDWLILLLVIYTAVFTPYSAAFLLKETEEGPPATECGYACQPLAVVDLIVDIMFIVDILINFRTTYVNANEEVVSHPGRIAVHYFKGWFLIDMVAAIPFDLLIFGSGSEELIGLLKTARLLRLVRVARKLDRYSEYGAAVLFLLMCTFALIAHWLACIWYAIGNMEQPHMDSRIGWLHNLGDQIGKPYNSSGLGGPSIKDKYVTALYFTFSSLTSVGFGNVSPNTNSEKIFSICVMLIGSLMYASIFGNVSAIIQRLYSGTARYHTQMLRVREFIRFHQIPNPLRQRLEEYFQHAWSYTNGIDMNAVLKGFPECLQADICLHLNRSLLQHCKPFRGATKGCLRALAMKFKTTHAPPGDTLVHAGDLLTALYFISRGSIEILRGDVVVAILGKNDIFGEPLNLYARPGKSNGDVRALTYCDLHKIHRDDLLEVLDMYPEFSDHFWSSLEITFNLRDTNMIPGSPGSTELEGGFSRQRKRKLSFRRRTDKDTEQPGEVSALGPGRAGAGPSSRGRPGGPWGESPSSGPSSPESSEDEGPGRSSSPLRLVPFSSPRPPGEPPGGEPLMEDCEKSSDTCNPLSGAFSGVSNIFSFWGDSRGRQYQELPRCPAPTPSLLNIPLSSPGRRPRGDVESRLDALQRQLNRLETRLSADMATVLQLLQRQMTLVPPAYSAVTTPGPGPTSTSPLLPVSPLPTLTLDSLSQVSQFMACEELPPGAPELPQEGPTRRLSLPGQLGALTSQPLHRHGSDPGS
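Also: peak tail current of the secondary pulse compared with the same well before compound.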

Structure (SMILES)	hERG current change (%, negative = inhibition) at 10uM [%]
CC1CCN(c2ccc3c(c2)S(=O)(=O)c2ccccc2C3=O)CC1	7.82
CC(C)Oc1cccc(C(=O)Nc2ccc(N3CCN(S(C)(=O)=O)CC3)cc2)c1	-0.708
CC(C)(CN1CCN(Cc2ccccc2)CC1)NS(=O)(=O)c1ccc(Cl)cc1	-74.7
COc1ccc(OCC(=O)c2c(O)c3ccccc3oc2=O)cc1	-12.4
COc1ccc(C)cc1Nc1n[n+](-c2ccccc2)c(-c2cc(OC)c(OC)cc2Br)s1.[Cl-]	-48.9
N#Cc1ccc(CSc2nnc(-c3ccccc3)n2Cc2ccco2)cc1	-26.8
c1ccc(CN2CCN(c3ncnc4c3[nH]c3ccccc34)CC2)cc1	-62.5
N#C/C(=C\c1cccnc1)c1ccc([N+](=O)[O-])cc1	-56.3
CC(C)(C)c1cnnn1-c1ccc([N+](=O)[O-])cc1	-8.46
CCCN1CCN(c2nc(-c3cccs3)nc3ccccc23)CC1	-68.6
O=C(c1ccco1)N1CCN(c2ncnc3c(-c4ccc(Cl)cc4)nsc23)CC1	4.82
CCOc1cccc(OCCOCCN2CCCC2)c1	-10.1
Cc1nn(C)c(C)c1S(=O)(=O)N1CCCC(C(=O)N2CCN(c3ccccc3)CC2)C1 (stereo not shown)	-27.6
C/C(CC1CC(COCCC(C)C)OC1=O)=N\NC(N)=S (stereo not shown)	4.37
Cc1csc(NC(=O)c2ccc3c(c2)OCO3)n1	-0.0676
COc1ccc(CCN(C)C(=O)C2CCCN(Cc3ccc(OC)c(OC)c3)C2)cc1OC (stereo not shown)	9.21
C/C(=N/NC(=O)CN1CCN(Cc2ccccc2Cl)CC1)c1ccncc1	-65.4
O=C(Nc1ccc(Br)cn1)c1ccc2ccccc2c1	26.8
COc1cccc(-c2nn(-c3ccccc3)cc2CN(C)Cc2ccon2)c1	9.02
O=C1CCN(Cc2ccc(Cl)cc2)N1	10.8
O=C(NCc1ccccc1)Nc1cccn(Cc2ccccc2)c1=O	10.4
COc1ccc(CCn2c(=N)c(C(=O)NCC3CCCO3)cc3c(=O)n4cccc(C)c4nc32)cc1 (stereo not shown)	-79.7
O=C(COc1ccc(C(=O)c2ccccc2)cc1)NC1CCCCCC1	-21.9
O=C(c1ccccc1[N+](=O)[O-])N1CCN(Cc2ccc3c(c2)OCO3)CC1	-13.4

Structure (SMILES)	hERG current change (%, negative = inhibition) at 10uM [%]
COc1ccc(S(=O)(=O)N/N=C(/C)c2ccncc2)cc1OC	-1.27
COc1cccc(C(=O)O/N=C(\N)c2ccccn2)c1	-2.49
O=C1N/C(=C\c2ccc(O)cc2)C(=O)c2ccccc21	-1.53
CCOc1ccc(C(CC(=O)O)NC(=O)C23CC4CC(CC(C4)C2)C3)cc1OC (stereo not shown)	30.2
O=[N+]([O-])c1cc([As](=O)(O)O)ccc1O	19.8
COc1cc2cc(CN(CCN3CCOCC3)C(=O)Nc3ccc(F)cc3)c(=O)[nH]c2cc1OC	-28.6
Cc1cc(NC(=O)c2c([N+](=O)[O-])cnn2C)no1	14.2
Br.CCCCn1c(=N)n(CC(=O)c2ccc(Br)s2)c2ccccc21	-52.8
CC(=O)Nc1nc(NC(=O)/C=C/c2ccccc2)n(-c2ccccc2)n1	-1.34
CCn1c2ccccc2c2cc(CN3CCN(S(=O)(=O)CC)CC3)ccc21.O=C(O)C(=O)O	-13.4
COc1cc2ncc(S(=O)(=O)c3ccccc3)c(N3CCC4(CC3)OCCO4)c2cc1OC	-80.8
COc1cc(CNCc2ccc(SC)cc2)cc(OC)c1	-14.9
COc1cccc(C2C(C(=O)c3sc(C)nc3C)=C(O)C(=O)N2CCN2CCOCC2)c1 (stereo not shown)	10.8
Fc1ccc(CNc2ccc(N3CCN(Cc4ccccc4)CC3)cc2)cc1	-30.1
COc1ccc2c(Cl)c(C(=O)N/N=C3\CCCC(=O)C3)sc2c1	-9.05
COc1ccc2oc(C(=O)OCC(=O)N3CC(C)CC(C)C3)c(C)c2c1 (stereo not shown)	-56.1
O=C1C=C(c2cc3ccccc3s2)C[C@@H](c2ccc(F)cc2)C1	5.01
Cc1ccc(C(=O)N2CCCC(C(=O)Nc3cccc(-c4ccc(F)cc4)c3)C2)cn1 (stereo not shown)	-29.1
COc1cc2c(cc1OC)CN(c1ccc([N+](=O)[O-])cc1Cl)CC2	-41
Cc1ccc(S(=O)(=O)c2nc(Nc3nccs3)sc2Cl)cc1	11.6
COCCSc1ccccc1C(=O)Nc1cc([N+](=O)[O-])ccc1OC	-28.8
Cn1c(C(=O)N2CCN(C(=O)c3ccco3)CC2)cc2c(=O)n3ccccc3nc21	-14.5
O=C(Nc1ccnn1C1CCN(Cc2c(F)cccc2Cl)CC1)C1CCCC1	-32.1
CCCCn1cnc2c(c1=O)c1nc3ccccc3nc1n2Cc1ccc2c(c1)OCO2	24.1

Structure (SMILES)	hERG current change (%, negative = inhibition) at 10uM [%]
O=C(c1ccc(=O)oc1)N1CCC(C(O)(c2ccccc2)c2ccccc2)CC1	-29.2
CCN1C(=O)[C@@H]2[C@@H](c3ccc(SC4CCCCC4)c(OC)c3)N3CCC[C@@]3(C(=O)OC)[C@@H]2C1=O.O=C(O)C(F)(F)F	-56
C=CCOc1cccc(C2C(C(=O)c3ccc(C)o3)=C(O)C(=O)N2c2nccs2)c1 (stereo not shown)	7.99
N#Cc1c2c(c(Nc3ccccc3)n3c1nc1ccccc13)CCC2	19.5
Cc1c(C(=O)c2ccccc2C(=O)O)sc2ccccc12	15
CCOC(=O)c1c(NC(=O)CSc2nnc(-c3cccnc3)o2)sc(C(C)=O)c1C	-46.1
Cc1nc(SCC(=O)Nc2ccc(CN3CCCC3)cc2)c2c(C)c(C)sc2n1	-35.3
Cc1nc2ccc(P(=O)(O)O)cc2s1	16.2
COc1ccc(OC)c(NC(=S)NCCC(c2ccccc2)c2ccccc2)c1	1.73
CN1CCN(c2ccc(NC(=O)c3ccc(C(F)(F)F)cc3)cn2)CC1	-73.2
Cc1cc(C)cc(N2CC(C)Cn3c2nc2c3c(=O)[nH]c(=O)n2C)c1 (stereo not shown)	-2.03
Cc1cccc(-n2ncc3c(=O)[nH]c(SCC(=O)NCCC4=CCCCC4)nc32)c1	10.9
CC(=O)N1CN(C2CC(C)(C)NC(C)(C)C2)Cc2c1sc1c2CCCC1	6.77
CCOC(=O)C1CCN(C(=O)CNC(=O)c2nn(-c3ccc(OC)c(OC)c3)c(=O)c3ccccc23)CC1	-2.02
CC1CCCN(C(=O)CSc2nnc3ccccn23)C1 (stereo not shown)	4.63
O=C(Nc1ccccc1Cl)c1cc[n+]([O-])cc1	27.8
CCOC(=O)c1sc(NC(=O)CCN2CCN(CC)CC2)c(C(=O)OCC)c1C	-88.9
CCCCCc1ccc(-c2ccc(OC)cc2)nc1	19.7
CCn1ccnc1CN(C)Cc1cn(-c2ccc(C)cc2)nc1-c1cccc(C)c1	-28.1
Cc1cc(C)cc(NC(=O)N2CCC(C(=O)c3ccc(F)cc3)CC2)c1	-77.7
CC(C)(C)NC(=O)C(OC(=O)c1cccs1)c1ccccc1 (stereo not shown)	58.8
O=C(Nc1ccccc1)NC1CCN(CCCN2C(=O)c3ccccc3C2=O)CC1	-61.4
COC(=O)c1cn(Cc2cccnc2)c(=O)c2ccccc12	3.15
COc1cc(C)cc2oc(=O)c(CC(=O)N3CCN(C(=O)C4COc5ccccc5O4)CC3)c(C)c12 (stereo not shown)	-53.9

Structure (SMILES)	hERG current change (%, negative = inhibition) at 10uM [%]
CC(=O)c1ccc(Oc2cc(C)nc(-n3nc(C)cc3C)n2)cc1	-59.9
COc1cc(NC(=O)C/C(C)=N/NC(=O)c2cccc(O)c2)c(OC)cc1Cl	-8.16
Cc1ccc(Nc2cccccc2=O)cc1	-4.5
O=C(CSc1nc2ccc(Cl)cc2[nH]1)NCc1ccco1	-51.8
O=[N+]([O-])c1ccc(N2CCN(c3ccc(O)cc3)CC2)c(Cl)c1	-3.4
CCCN1CCN(C(=O)Cn2c(=O)oc3cc(S(=O)(=O)NCc4ccccc4)ccc32)CC1	-6.53
S=c1[nH]cnc2scc(-c3ccc(Br)cc3)c12	0.154
CCCN(CC(=O)Nc1ccccc1OC)C(=O)c1ccc(S(=O)(=O)Nc2ccccc2)cc1	-53.4
C=CCn1c(O)c(C(CC)=NCc2ccc3c(c2)OCO3)c(=O)[nH]c1=O	3.09
CN1C(=O)N2CN(C3CCCCC3)CN3C(=O)N(C)C1C23 (stereo not shown)	9.88
Cc1ccc(/C=N\NC(=O)/C(=C\Nc2nccc(C)n2)NC(=O)c2ccccc2)cc1	-9.72
N#C/C(=C\c1cccc([N+](=O)[O-])c1)C(=O)Nc1cccnc1	21.3
CC(=O)c1ccc(-n2nncc2-c2ccc([N+](=O)[O-])cc2)cc1	-53.3
Cc1cc(N2CCOCC2)nc2ccc(NC(=O)CCC(=O)N3CCN(c4ccc(F)cc4)CC3)cc12	21
CCc1cc(S(=O)(=O)N2CCN(C(=O)c3ccco3)CC2)ccc1OC	1.76
CCOC(=O)c1c(C)oc2ccc(OC(=O)c3cccs3)cc12	-5.96
O=C([O-])C(CCCCNS(=O)(=O)c1ccc(F)cc1)NS(=O)(=O)c1ccc(F)cc1.[K+] (stereo not shown)	20.3
O=C(/C=C/c1ccc(F)cc1)N1CCN(Cc2ccccc2)CC1	-40.6
Cc1ccc(NC(=O)CSc2nc(=O)n(CCN(C)C)c3c2CCCC3)cc1Cl	-59.8
Cc1ccc(C)c(OCC(=O)N2CCN(C(=O)c3ccco3)CC2)c1	-8.23
C=CCNc1nc2c(c(=O)[nH]c(=O)n2C)n1CCCCC	-12.1
COc1ccc(N/C(N)=N/c2nc(CSc3ccc(Cl)cc3)cc(=O)[nH]2)cc1	17.5
